Reference: PubChem BioAssay (NCI)
The panel holds about 83,000 compounds, 20% with a hit somewhere; the sample as a whole holds those more often.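 Single-dose data. Exposure time 48 hours. Values below 10 considered active.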 The source made the active and inactive calls.

Assays:
Test in all cases: NCI-60 one-dose screen, 48 h (100 = growth as untreated, 0 = no growth, -100 = all killed)
Settings in all cases: 10 µM
HCT-15 colon = test system: HCT-15 colon
HT29 colon = test system: HT29 colon
SNB-75 CNS = test system: SNB-75 CNS
SNB-19 CNS = test system: SNB-19 CNS
U251 CNS = test system: U251 CNS
PC-3 prostate = test system: PC-3 prostate
SK-MEL-5 melanoma = test system: SK-MEL-5 melanoma
UACC-62 melanoma = test system: UACC-62 melanoma
LOX IMVI melanoma = test system: LOX IMVI melanoma
SK-MEL-28 melanoma = test system: SK-MEL-28 melanoma
SK-MEL-2 melanoma = test system: SK-MEL-2 melanoma
EKVX NSCLC = test system: EKVX NSCLC
SN12C renal = test system: SN12C renal
UO-31 renal = test system: UO-31 renal
TK-10 renal = test system: TK-10 renal
ACHN renal = test system: ACHN renal
CAKI-1 renal = test system: CAKI-1 renal
A498 renal = test system: A498 renal
CCRF-CEM leukemia = test system: CCRF-CEM leukemia
MOLT-4 leukemia = test system: MOLT-4 leukemia

Measured: growth

CC1OC2CC(=O)OC2C2=C1C(=O)c1c(O)c3c(c(O)c1C2=O)C1CC(O)C3(O)C(C)O1 (centres undefined)
active: HCT-15 colon -15.8% | HT29 colon -15.9% | SNB-75 CNS -28.9% | SNB-19 CNS 4.68% | U251 CNS -23.4% | PC-3 prostate 7.91% | SK-MEL-5 melanoma -96.1% | UACC-62 melanoma -76.5% | LOX IMVI melanoma -65.9% | SK-MEL-28 melanoma -51.5% | SK-MEL-2 melanoma -55.7% | SN12C renal -33% | UO-31 renal 1.82% | TK-10 renal -16.6% | ACHN renal -16.2% | CAKI-1 renal 8.24% | A498 renal -18.1%
inactive: EKVX NSCLC 13.1% | CCRF-CEM leukemia 12%

COc1ccc2nc3cc(Cl)ccc3c(NCCCNCCO)c2c1
active: HT29 colon -66.3% | SNB-75 CNS -36.4% | SNB-19 CNS 4.9% | U251 CNS -45.2% | PC-3 prostate -30.6% | UACC-62 melanoma -64.2% | LOX IMVI melanoma -59.7% | SK-MEL-28 melanoma -49% | SK-MEL-2 melanoma -87.7% | EKVX NSCLC -12.9% | SN12C renal 5.95% | UO-31 renal -11.5% | TK-10 renal -29.4% | ACHN renal -9.61% | A498 renal -57% | CCRF-CEM leukemia -1.87% | MOLT-4 leukemia 2.6%
inactive: HCT-15 colon 13.6% | SK-MEL-5 melanoma 14.3% | CAKI-1 renal 18.7%

CC(=O)Nc1ccc2c(c1)C(=O)c1cccc(C(=O)O)c1-2
inactive: HCT-15 colon 107% | HT29 colon 115% | SNB-75 CNS 91% | SNB-19 CNS 101% | U251 CNS 108% | PC-3 prostate 99.5% | SK-MEL-5 melanoma 95.5% | UACC-62 melanoma 109% | LOX IMVI melanoma 109% | SK-MEL-28 melanoma 97.9% | SK-MEL-2 melanoma 115% | EKVX NSCLC 107% | SN12C renal 109% | UO-31 renal 111% | TK-10 renal 116% | ACHN renal 105% | CAKI-1 renal 94.9% | A498 renal 120% | CCRF-CEM leukemia 103% | MOLT-4 leukemia 107%

CC[C@H]1OC(=O)[C@H](C)[C@@H](O[C@H]2C[C@@](C)(OC)[C@@H](O)[C@H](C)O2)[C@H](C)[C@@H](O[C@@H]2O[C@H](C)C[C@H](N(C)C)[C@H]2O)[C@](C)(OC)C/C(C)=C2/O[C@@]1(C)C=C2C
active: HCT-15 colon -33.5% | HT29 colon -7.11% | U251 CNS 2.36% | UACC-62 melanoma -83.8% | LOX IMVI melanoma -85.1% | SK-MEL-28 melanoma -57.1% | SK-MEL-2 melanoma -17.3%
inactive: SNB-75 CNS 49.1% | SNB-19 CNS 57.4% | PC-3 prostate 53.3% | SK-MEL-5 melanoma 18.8% | EKVX NSCLC 75% | SN12C renal 76.9% | UO-31 renal 50.5% | TK-10 renal 97.4% | ACHN renal 24.5% | CAKI-1 renal 21.7% | A498 renal 83.9%

OCC1OC(n2cnc3c(NCc4ccco4)ncnc32)C(O)C1O (centres undefined)
active: HCT-15 colon 6.12% | LOX IMVI melanoma -63.7% | SN12C renal 7.6% | ACHN renal 4.08% | A498 renal 9.69% | CCRF-CEM leukemia 6.74% | MOLT-4 leukemia -4.64%
inactive: HT29 colon 23.3% | SNB-75 CNS 14.7% | SNB-19 CNS 28.5% | U251 CNS 43.7% | PC-3 prostate 22% | SK-MEL-5 melanoma 23.7% | UACC-62 melanoma 32.5% | SK-MEL-28 melanoma 68.1% | SK-MEL-2 melanoma 76% | EKVX NSCLC 65.3% | UO-31 renal 20.4% | TK-10 renal 41.4% | CAKI-1 renal 14.1%

COc1cc2nc(SCC(=O)Nc3cc(OC)c(OC)c(OC)c3)n(Cc3ccccc3)c(=O)c2cc1OC
inactive: HCT-15 colon 90.2% | HT29 colon 61.9% | SNB-19 CNS 63.7% | PC-3 prostate 35.8% | SK-MEL-5 melanoma 67.2% | UACC-62 melanoma 76.3% | LOX IMVI melanoma 68.7% | SK-MEL-28 melanoma 60.5% | SK-MEL-2 melanoma 45.4% | EKVX NSCLC 75.5% | SN12C renal 69.1% | UO-31 renal 48.9% | ACHN renal 66.1% | CAKI-1 renal 84.8%
active: SNB-75 CNS -1.98% | U251 CNS 6.92% | TK-10 renal -12.5% | A498 renal -8.93%

COc1cc(/C=C/c2cc(/C=C/c3ccc(O)c(OC)c3)n(C(=O)Nc3ccc(C)cc3)n2)ccc1O
inactive: HCT-15 colon 15.2% | SNB-19 CNS 20.3% | SK-MEL-28 melanoma 13.2% | EKVX NSCLC 20.3% | SN12C renal 18.3% | TK-10 renal 28.5% | ACHN renal 16.1%
active: HT29 colon -22.4% | SNB-75 CNS 9.53% | U251 CNS 6.19% | PC-3 prostate 8.08% | SK-MEL-5 melanoma 1.16% | UACC-62 melanoma -0.493% | LOX IMVI melanoma 1.89% | SK-MEL-2 melanoma -14% | UO-31 renal 0.972% | CAKI-1 renal 8.65% | A498 renal -12% | CCRF-CEM leukemia 0.439%

O=C(COc1cccc(/C=C2\CSc3ccc(Cl)cc3C2=O)c1)c1ccc(Cl)cc1
inactive: HCT-15 colon 47.9% | HT29 colon 16.7% | SNB-75 CNS 74.7% | SNB-19 CNS 89.1% | U251 CNS 59.9% | PC-3 prostate 43.7% | SK-MEL-5 melanoma 86.1% | UACC-62 melanoma 71.1% | LOX IMVI melanoma 23.8% | SK-MEL-28 melanoma 107% | SK-MEL-2 melanoma 44.2% | EKVX NSCLC 70.3% | SN12C renal 79.7% | TK-10 renal 127% | ACHN renal 81.7% | CAKI-1 renal 61.2% | A498 renal 91.3%
active: UO-31 renal -7.04% | CCRF-CEM leukemia -26.1%

OC(CNc1ccnc2cc(Cl)ccc12)CNC1CCCCC1 (centres undefined)
inactive: HCT-15 colon 75.6% | HT29 colon 31.3% | SNB-75 CNS 87.4% | SNB-19 CNS 100% | U251 CNS 63.1% | PC-3 prostate 69.4% | SK-MEL-5 melanoma 15.3% | UACC-62 melanoma 61.4% | LOX IMVI melanoma 73% | SK-MEL-28 melanoma 23.3% | SK-MEL-2 melanoma 91.8% | EKVX NSCLC 88.1% | SN12C renal 85.9% | UO-31 renal 61.2% | TK-10 renal 96.1% | ACHN renal 81.8% | CAKI-1 renal 71.2% | A498 renal 59.6% | CCRF-CEM leukemia 80.5%

c1ccc(CCCCc2ccc3ccccc3n2)cc1
inactive: HCT-15 colon 90.1% | HT29 colon 87.1% | SNB-75 CNS 93.6% | SNB-19 CNS 105% | U251 CNS 90.6% | PC-3 prostate 77.1% | SK-MEL-5 melanoma 109% | UACC-62 melanoma 102% | LOX IMVI melanoma 96.1% | SK-MEL-28 melanoma 104% | SK-MEL-2 melanoma 94.3% | EKVX NSCLC 98.1% | SN12C renal 105% | UO-31 renal 91.4% | TK-10 renal 90.2% | ACHN renal 103% | CAKI-1 renal 99.4% | A498 renal 94.5% | CCRF-CEM leukemia 99.8% | MOLT-4 leukemia 97.3%

CCN(CC)CCN1c2nc3ccccc3cc2Sc2cc3ccccc3nc21
active: HCT-15 colon 3.28% | HT29 colon -92.3% | SNB-75 CNS -7.91% | U251 CNS 5.23% | PC-3 prostate -13.8% | SK-MEL-5 melanoma -68.1% | UACC-62 melanoma -0.283% | LOX IMVI melanoma -100% | SK-MEL-28 melanoma -50.4% | SK-MEL-2 melanoma -35.9% | EKVX NSCLC -3.38% | UO-31 renal -64.1% | CAKI-1 renal 8.6% | CCRF-CEM leukemia -27.3% | MOLT-4 leukemia -47.8%
inactive: SNB-19 CNS 36.4% | SN12C renal 27% | TK-10 renal 82% | ACHN renal 24.9% | A498 renal 25.7%

Cc1cc(=O)n2nnc3cc(C(F)(F)F)ccc3n12
inactive: HCT-15 colon 101% | HT29 colon 104% | SNB-75 CNS 116% | SNB-19 CNS 109% | U251 CNS 107% | PC-3 prostate 101% | SK-MEL-5 melanoma 109% | UACC-62 melanoma 102% | LOX IMVI melanoma 106% | SK-MEL-28 melanoma 118% | SK-MEL-2 melanoma 99.2% | EKVX NSCLC 107% | SN12C renal 106% | UO-31 renal 84% | TK-10 renal 93.6% | ACHN renal 108% | CAKI-1 renal 113% | A498 renal 103% | CCRF-CEM leukemia 103% | MOLT-4 leukemia 91.3%

CC[C@@H](C(=O)[C@@H](C)[C@@H](O)[C@H](C)[C@@H]1O[C@@H]([C@@H](CC)C(=O)O)CC[C@@H]1C)C1O[C@]2(C=CC(=O)[C@]3(CC[C@@](C)([C@H]4CC[C@](O)(CC)[C@H](C)O4)O3)O2)[C@H](C)C[C@@H]1C (some centres undefined)
active: SK-MEL-5 melanoma -91.7% | UACC-62 melanoma -32.5% | SK-MEL-28 melanoma -81.2% | A498 renal -11.4%
inactive: HCT-15 colon 23.8% | HT29 colon 30.5% | SNB-75 CNS 19.2% | SNB-19 CNS 11.6% | U251 CNS 24% | PC-3 prostate 27.4% | LOX IMVI melanoma 35.4% | SK-MEL-2 melanoma 40.7% | EKVX NSCLC 38% | SN12C renal 27.6% | UO-31 renal 24.3% | TK-10 renal 57.7% | ACHN renal 31.6% | CAKI-1 renal 27%

CC(C)c1ccc(C(C)C(=O)N(CC2=C(C(C)c3ccccn3)c3ccccc3C2)C(C)C)cc1 (centres undefined)
inactive: HCT-15 colon 30.3% | HT29 colon 22.3% | SNB-75 CNS 49.3% | SNB-19 CNS 58.2% | U251 CNS 36% | PC-3 prostate 17.9% | SK-MEL-5 melanoma 30.2% | UACC-62 melanoma 53.4% | LOX IMVI melanoma 31.1% | SK-MEL-28 melanoma 79.7% | SK-MEL-2 melanoma 24.1% | EKVX NSCLC 13.6% | SN12C renal 34% | TK-10 renal 53.8% | ACHN renal 36.6% | A498 renal 49.1% | CCRF-CEM leukemia 30.4%
active: UO-31 renal -12.2% | CAKI-1 renal 3.55%

O=C(Cn1cc(CO)nn1)Nc1nc2ccccc2s1
inactive: HCT-15 colon 105% | HT29 colon 99.5% | SNB-75 CNS 92.4% | SNB-19 CNS 96.9% | U251 CNS 102% | PC-3 prostate 96.3% | SK-MEL-5 melanoma 102% | UACC-62 melanoma 97% | LOX IMVI melanoma 95.1% | SK-MEL-28 melanoma 106% | SK-MEL-2 melanoma 107% | EKVX NSCLC 94.1% | SN12C renal 96.5% | UO-31 renal 72.6% | TK-10 renal 106% | ACHN renal 104% | CAKI-1 renal 88.9% | A498 renal 118% | CCRF-CEM leukemia 103% | MOLT-4 leukemia 104%

COc1cc2c(cc1OC)C(C(CCCCCC(CCC(C)C)C1NCCc3cc(OC)c(OC)cc31)CCC(C)C)NCC2 (centres undefined)
active: HCT-15 colon -100% | HT29 colon -95.3% | SNB-75 CNS -99.5% | SNB-19 CNS -47.5% | U251 CNS -99% | PC-3 prostate -92.3% | SK-MEL-5 melanoma -96.4% | UACC-62 melanoma -91.5% | LOX IMVI melanoma -100% | SK-MEL-28 melanoma -100% | SK-MEL-2 melanoma -91.9% | EKVX NSCLC -74.4% | SN12C renal -85.5% | UO-31 renal -96.3% | TK-10 renal -97.2% | ACHN renal -100% | CAKI-1 renal -84.7% | A498 renal -59.6% | CCRF-CEM leukemia -74.3% | MOLT-4 leukemia 2.91%
